BJeLR viability = kills HRASV12-expressing BJeLR cells | BJeLR (HRASV12) viability, CellTiter-Glo ATP luminescence, 48 h | 0.17% of 300,000 active | inhibition, % (test concentration not listed); in the data active = inhibition above about 50%; inconclusive = no clear call, values can overlap the other calls
BoNT A protease = BoNT A light chain protease inhibition; AID 588499; inhibition, % at 10 µM; multiplex microsphere protease substrate cleavage, flow cytometry; 0.17% of 360,000 active; note: plate controls were buffer without enzyme for full effect and enzyme alone for no effect
Autofluor counter = compound fluorescence in toxin protease inhibitor counterscreen. compound autofluorescence counterscreen, microsphere flow cytometry; active compounds read high. fluorescence intensity (no concentration beside the values). AID 624483. 3.1% of 360,000 active; in the data active = fluorescence intensity above about 16000; inconclusive = no clear call, values can overlap the other calls
Anthrax LF prot = blocks Bacillus anthracis lethal factor protease; P15917; multiplex microsphere protease cleavage assay, LF; inhibition, % at 10 µM; 0.12% of 360,000 active; AID 588501; note: plate controls were buffer without enzyme for full effect and enzyme alone for no effect
Target sequence (P15917 whole entry, looked up): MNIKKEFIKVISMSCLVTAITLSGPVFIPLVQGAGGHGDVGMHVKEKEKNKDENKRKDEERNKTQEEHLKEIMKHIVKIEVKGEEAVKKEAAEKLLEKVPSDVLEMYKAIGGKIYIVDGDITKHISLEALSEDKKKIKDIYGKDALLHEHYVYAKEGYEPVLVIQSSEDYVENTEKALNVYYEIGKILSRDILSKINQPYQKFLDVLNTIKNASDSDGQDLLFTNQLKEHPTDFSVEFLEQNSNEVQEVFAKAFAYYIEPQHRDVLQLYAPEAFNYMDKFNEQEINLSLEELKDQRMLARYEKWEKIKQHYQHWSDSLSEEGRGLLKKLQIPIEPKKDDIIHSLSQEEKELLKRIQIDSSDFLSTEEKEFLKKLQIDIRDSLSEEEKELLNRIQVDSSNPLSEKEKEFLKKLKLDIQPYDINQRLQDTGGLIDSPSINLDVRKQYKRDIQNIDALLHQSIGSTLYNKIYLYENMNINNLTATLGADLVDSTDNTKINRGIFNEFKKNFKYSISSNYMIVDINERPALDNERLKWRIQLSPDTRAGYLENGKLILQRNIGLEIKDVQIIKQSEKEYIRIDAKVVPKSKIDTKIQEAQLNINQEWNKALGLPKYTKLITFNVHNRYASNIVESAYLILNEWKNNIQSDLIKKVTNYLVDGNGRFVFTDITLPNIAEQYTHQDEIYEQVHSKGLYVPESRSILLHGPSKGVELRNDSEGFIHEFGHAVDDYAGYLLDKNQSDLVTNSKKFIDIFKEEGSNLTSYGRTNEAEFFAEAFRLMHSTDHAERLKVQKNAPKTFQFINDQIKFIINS
BoNT-F LC inh = blocks Botulinum neurotoxin F light chain protease | AID 588497 | 0.22% of 360,000 active | Multiplex microsphere protease cleavage assay, flow cytometry | inhibition, % at 10 µM; in the data active = inhibition above about 35%, passing the limit was not always enough; inconclusive = no clear call, values can overlap the other calls; note: plate controls were buffer without enzyme for full effect and enzyme alone for no effect
BH1578 lux ind = inducers of Vibrio cholerae quorum light production without autoinducers. V. cholerae BH1578 lux reporter, luminescence, 6 h. activation, % at 18.7 µM. 0.16% of 350,000 active. AID 588436; in the data active = activation mostly above about 9.7%, no sharp cut-off; inconclusive = no clear call, values can overlap the other calls; inactive = mostly below about 3.7%
Numbers without * were called inactive; i = inactive; ? = inconclusive; nt = no result given. An excerpt weighted towards active compounds, which were near 3.7% of everything screened. Cut-off read from the data, not from the text of the source, unless noted: active = inhibition above about 30%; inconclusive = no clear call, values can overlap the other calls; inactive = below that.

SMILES	BJeLR viability	BoNT A protease	Autofluor counter	Anthrax LF prot	BoNT-F LC inh	BH1578 lux ind
N#Cc1nc(COc2ccccc2Cl)oc1NCc1ccc(F)cc1	2	-6	22901*	-6	-8	0
C=CCn1c(=O)/c(=C/c2cc(OC)c(OC)c(OC)c2)s/c1=C(/C#N)c1nc2ccccc2n1C	-14	112*	2299	61*	58*	nt
COc1ccc(-c2sc3ccccc3c2/C=C/c2ccncc2)cc1	nt	0	4261	-6	-17	0
O=C(c1cc(-c2ccccc2)nc2ccccc12)N1N=C(C(F)F)CC1(O)C(F)F (stereo not drawn)	4	-7	26128*	-3	-11	0
COc1cc(C(=O)NCC(C)C)cc(OC)c1OC	0	-1	16687*	-2	-1	-3
O=C(c1ccc(F)cc1)N1CCC(N2CCOCC2)CC1	1	-1	4684	-2	-12	i
CCOc1ccc(OCC)c(NC(=O)CSc2nc3ccccc3c(=O)n2C)c1	9	0	22042*	0	2	i
CC1C(c2ccccc2)OCCN1C(=S)Nc1ccc(S(=O)(=O)N2CCCCC2)cc1 (stereo not drawn)	nt	0	3533	9	-2	i
O=C(CSc1nc(C2CC2)nc2ccccc12)N1c2ccccc2Sc2ccc(C(F)(F)F)cc21	-13	-1	21370*	-2	-3	-7
COCCCNC(=O)Cc1c(C)c2c(cc(C)c3c(C(C)(C)C)coc32)oc1=O	66*	2	3863	4	-19	0
Cc1ccc(N(C(=O)CNC(=O)c2ccco2)C(C(=O)NC2CCCCC2)c2cccnc2)cc1C (stereo not drawn)	5	-1	5684	0	-1	0
O=C(Nc1ccc(C2CCCCC2)cc1)C1CCCN(c2ncccn2)C1 (stereo not drawn)	5	?	22140*	-1	6	i
COc1ccc(Cl)cc1CC1(C)C(=O)Nc2ccc(S(=O)(=O)NC3CCCCC3)cc21 (stereo not drawn)	nt	0	3811	0	-10	-3
Cc1cc2nc(-c3nnnn3C3CCCCC3)c(=O)[nH]c2cc1C	nt	7	5383	-5	12	nt
CC1=C(C(=O)N(C)C)CC(CC(=O)NCc2cccs2)C(=O)N1Cc1ccc(F)cc1 (stereo not drawn)	nt	-2	7870	-1	-13	nt
O=C(CCN1C(=O)COc2ccccc21)NCCCN1CCc2ccccc2C1	1	-11	18721*	-4	-15	i
Cn1c(=O)c2cc(S(=O)(=O)NCCC(=O)Nc3ccc(Cl)cc3)ccc2n(C)c1=O	4	1	10505	-2	6	-3
CC(=O)Nc1ccc(OC(=O)N2CCCCC2)cc1	nt	0	22883*	0	-1	i
CC1(C(=O)NS(=O)(=O)c2cccc(Cl)c2)CCN1C(=O)C1(c2ccccc2)CC1 (stereo not drawn)	nt	0	3521	-8	4	0
Cc1cc(Cl)cc(Br)c1OCCCN1C(=O)NC(C)(C)C1=O	-4	4	20662*	1	7	-2
CC(=O)N(Cc1cc2cc(C)c(C)cc2n2nnnc12)CC1COCCO1 (stereo not drawn)	-4	2	22636*	-1	2	-1
COCCN(CCOC)C(=O)Nc1ccc(Cl)cc1	10	0	4911	-1	-2	0
COCCNC(=O)C1CCCN(C(=O)c2ccc3sccc3c2)CC1 (stereo not drawn)	nt	0	3443	-2	0	i
Cc1noc(-c2ccccc2)c1NC(=O)Nc1ccc2nc([C@H]3C[C@H](O)[C@@H](CO)O3)[nH]c2c1	nt	-1	5775	7	-6	-1
O=C(C1Cc2ccccc2CN1S(=O)(=O)c1cccs1)N1CCCCC1 (stereo not drawn)	-1	-6	25075*	-4	-7	-2
SMILES	BJeLR viability	BoNT A protease	Autofluor counter	Anthrax LF prot	BoNT-F LC inh	BH1578 lux ind
S=C(NCc1cccs1)Nc1cc(Cl)cc(Cl)c1	-8	-1	6322	-3	-4	-1
CCOC(=O)CNC(=O)N1C[C@H]2CON(C)[C@H]2C[C@H]1c1ccccc1Br	nt	0	3405	-5	-2	i
CCC(=O)N1CCN(c2cc(N3CCCC3)c(F)cc2[N+](=O)[O-])CC1	3	0	3967	-2	-1	i
N/C(CN1CCCC1=O)=N\O	2	-4	24371*	0	-4	i
CCCCN(CCCNC(=O)c1ccc2c(c1)NC(=O)CN2C)c1ccccc1	nt	1	3642	-4	-1	0
CCOC(=O)c1c(C)c(C(=O)NC(C)COC)c(C)n1C (stereo not drawn)	-4	?	17439*	-3	-5	i
